Most compounds without a hit are left out; they make up all but 6.8% or so of the library.
C diff HTS – C. difficile growth inhibition; Clostridium difficile clinical isolate growth, OD600, 24 h; stronger effect = lower value; growth activity, negative = inhibition, % at 16 µg/mL (by protocol); 0.25% of 86,000 active; AID 1259249;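 active = mean growth activity at or below -80% and every replicate also at or below -80%; inconclusive = mean at or below -80% but some replicate above -80%; inactive = mean growth activity above -80%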;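 note: 0% = DMSO wells and -100% = levofloxacin 16 µg/mL wells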
Pf Dd2 growth – P. falciparum Dd2 growth inhibition | SYBR Green, 72 h; stronger effect = lower value | activity change, % at 10 µM | 2.3% of 94,000 active | AID 1159554; in the data active = activity change below about -80%; inconclusive = no clear call, values can overlap the other calls
T cruzi growth-1 – blocks T. cruzi growth in NIH3T3 culture. 5.9% of 77,000 active. T. cruzi beta-gal in NIH3T3, GalScreen luminescence, 90 h. inhibition, % at 8.34 µM;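 active = mean inhibition above about 93%, with at least 55% of replicates each passing it, limit read from the data, passing the limit was not always enough; inconclusive = only one of those two conditions holds; inactive = neither condition holds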
T cruzi growth-2 – Trypanosoma cruzi proliferation inhibition. shares compounds with T cruzi growth-1. T. cruzi beta-gal in NIH3T3, GalScreen luminescence, 90 h. inhibition, % at 8.35 µM. 72% of 5,600 active;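 active = mean replicate inhibition above about 95% and at least 55% of replicates individually reaching it, limit read from the data; inconclusive = only one of the two criteria is met; inactive = neither criterion is met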
T cruzi growth-3 – inhibitors of T. cruzi proliferation | shares compounds with T cruzi growth-1 | T. cruzi beta-gal in NIH3T3, GalScreen luminescence, 90 h | inhibition, % at 2.09 µM | 21% of 5,600 active | AID 651740;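 active = mean inhibition above about 95%, with at least 55% of replicates also reaching it, limit read from the data; inconclusive = meets just one of the two conditions; inactive = meets neither condition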;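 note: plate controls were neutral control median for no effect and positive control median for full effect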
NIH3T3 tox – cytotoxicity in mouse NIH/3T3 fibroblasts | shares compounds with T cruzi growth-1 | NIH/3T3 viability, CellTiter-Glo ATP luminescence, 90 h | cytotoxicity (signal decrease), % at 8.35 µM | 14% of 5,600 active;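 active = mean signal decrease across replicates above about 35% based on untreated-well scatter, with enough replicates individually passing, limit read from the data; inconclusive = no rule stated though some were filed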;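 note: 0% = median of neutral control wells and 100% = median of positive control wells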
NIH3T3 tox 2 – NIH/3T3 (mouse) viability loss. shares compounds with T cruzi growth-1. NIH/3T3 viability, CellTiter-Glo ATP luminescence, 90 h. inhibition, % at 24.9 µM. 56% of 5,600 active. AID 651744;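 active = mean loss of cell viability signal at or above a set limit, and enough replicates individually reaching it; inconclusive = meets only the mean limit or only the replicate share; inactive = meets neither condition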;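 note: 0% = median of neutral control wells and 100% = median of positive control wells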
Numbers without * were called inactive; u = inconclusive; x = not tested or not shown.

SMILES | C diff HTS | Pf Dd2 growth | T cruzi growth-1 | T cruzi growth-2 | T cruzi growth-3 | NIH3T3 tox | NIH3T3 tox 2
C[C@H]1CN([C@@H](C)CO)S(=O)(=O)c2ccc(/C=C/c3ccccc3)cc2O[C@@H]1CN(C)C(=O)Nc1ccc(F)cc1 | 9 | -43 | 127* | 101* | 93 | 1 | 60*
CN1c2ccc(-c3cccc(C#N)c3)cc2[C@@H]2[C@@H](CCN2C(=O)c2ccc(F)cc2)[C@@H]1CO | 30 | -26 | 82 | x | x | x | x
C/C=C/c1ccc2c(c1)O[C@H](CN(C)C(=O)Nc1ccc(C(F)(F)F)cc1)[C@@H](C)CN([C@@H](C)CO)S2(=O)=O | 0 | -10 | 101* | 88 | 81 | 73* | 98*
O=C(C[C@@H]1C[C@H]2c3cc(NC(=O)NC4CCCC4)ccc3O[C@H]2[C@@H](CO)O1)NCC1CC1 | 2 | 1 | -2 | x | x | x | x
Cc1cccc(S(=O)(=O)N2C[C@H](O)COC[C@@H]3O[C@@H](CC(=O)Nc4ccccc4)CC[C@H]32)c1 | 9 | -6 | 26 | x | x | x | x
COc1cccc(NC(=O)Nc2ccc3c(c2)C(=O)N(C)C[C@@H](OC)[C@H](C)CN(CCC(F)(F)F)[C@H](C)CO3)c1 | -3 | -67 | 71 | x | x | x | x
COCC#Cc1ccc([C@@H]2[C@@H](CO)N3CCCCN(S(=O)(=O)c4ccc(OC)cc4)C[C@@H]23)cc1 | -4 | -51 | 72 | x | x | x | x
O=C(C[C@@H]1CC[C@H]2[C@@H](COC[C@@H](O)CN2C(=O)Nc2ccc(Cl)cc2)O1)NCc1ccncn1 | x | 9 | 39 | x | x | x | x
COc1ccc(C#Cc2cnc3c(c2)C(=O)N([C@@H](C)CO)C[C@@H](C)[C@@H](CN(C)C(=O)CC2CC2)O3)cc1 | -3 | -60 | 56 | x | x | x | x
COc1ccc(NC(=O)Nc2cccc3c2O[C@@H](CN(C)C(=O)Nc2ccc4c(c2)OCO4)[C@@H](C)CN([C@@H](C)CO)C3=O)cc1 | x | -3 | 58 | x | x | x | x
COc1ccc(CN(C)C[C@@H]2OCCCC[C@@H](C)Oc3ccc(NC(=O)c4ccccc4)cc3C(=O)N([C@H](C)CO)C[C@H]2C)cc1 | -4 | -56 | 107* | 91 | 80 | 4 | 81*
N#C[C@@H]1[C@@H](c2ccc(-c3ccc(F)cc3)cc2)[C@@H](CO)N1S(=O)(=O)Cc1ccccc1 | 3 | -31 | 99* | 97* | 94 | 13 | 102*
C[C@@H]1CN([C@@H](C)CO)C(=O)c2cc(NS(=O)(=O)c3ccc(Cl)cc3)ccc2O[C@@H]1CN(C)Cc1ccc(C(=O)Nc2ccccc2N)cc1 | 1 | u | 106* | 108* | 55 | 21 | 62*
CC(C)C#Cc1ccc2c(c1)O[C@H](CN(C)C(=O)C1CCCCC1)[C@H](C)CN([C@H](C)CO)S2(=O)=O | 8 | -16 | 100* | 108* | 88 | 13 | 105*
CO[C@@H]1CN(C)C(=O)c2ccc(NC(=O)C3CC3)cc2OC[C@@H](C)N(C(=O)C2CCOCC2)C[C@@H]1C | x | x | 40 | x | x | x | x
C[C@@H]1CN([C@@H](C)CO)C(=O)c2cc(NC(=O)C3CCCCC3)ccc2O[C@@H](C)CCCCO[C@H]1CN(C)Cc1ccc(Cl)c(Cl)c1 | 12 | -80 | 88 | x | x | x | x
O=C(NCc1ccc(F)cc1)[C@@H]1[C@@H](CO)[C@@H]2Cn3c(cccc3=O)[C@H]1N2C(=O)c1cnccn1 | -1 | 2 | 52 | x | x | x | x
CCC(=O)N1[C@H](CO)[C@@H](c2ccc(-c3ccccc3)cc2)[C@@H]1CNC(=O)COC | -10 | -10 | 1 | x | x | x | x
O=C(C[C@H]1CC[C@@H]2[C@H](COC[C@@H](O)CN2Cc2ccc(Oc3ccccc3)cc2)O1)N1CCN(c2ccccc2)CC1 | 23 | -41 | 130* | 89 | 70 | 17 | 91*
C[C@H](CO)N1C[C@H](C)[C@H](CN(C)Cc2ccc(C(F)(F)F)cc2)OCCCC[C@H](C)Oc2ccc(NS(=O)(=O)c3cccs3)cc2C1=O | 54 | -38 | x | x | x | x | x
N#C[C@H]1[C@@H](c2ccc(-c3ccccc3)cc2)[C@@H](CO)N1S(=O)(=O)Cc1ccccc1 | 0 | -15 | 91 | x | x | x | x
CC12N=C3SCc4ccccc4CN3[C@H](c3ccccc3O1)[C@H]2CO | 10 | x | x | x | x | x | x
C[C@@H]1CCCCO[C@H](CN(C)C(=O)Nc2ccc(F)cc2)[C@H](C)CN([C@H](C)CO)C(=O)c2cc(NC(=O)c3ccccc3)ccc2O1 | -1 | u | u | 102* | 62 | 11 | 15
C[C@H]1CCCCO[C@H](CN(C)C)[C@@H](C)CN([C@@H](C)CO)C(=O)c2cc(NS(=O)(=O)c3ccc(F)cc3)ccc2O1 | -2 | -19 | 10 | x | x | x | x
COc1cc(CN2CC3(CCN(S(=O)(=O)c4cccs4)CC3)c3c(n(C)c4cc(OC)ccc34)[C@H]2CO)cc(OC)c1 | 10 | -66 | x | x | x | x | x
SMILES | C diff HTS | Pf Dd2 growth | T cruzi growth-1 | T cruzi growth-2 | T cruzi growth-3 | NIH3T3 tox | NIH3T3 tox 2
Cc1ccc(S(=O)(=O)N2CC[C@@H]3[C@H](CO)Nc4ccc(C#Cc5ccccc5F)cc4[C@@H]32)cc1 | 55 | -4 | 85 | x | x | x | x
COCC(=O)N1[C@@H](C#N)[C@@H](c2ccccc2)[C@@H]1CO | -3 | 32 | 28 | x | x | x | x
CO[C@H]1CN(C)C(=O)c2cc(NC(=O)c3cccc(F)c3)ccc2OC[C@H](C)N(C(C)=O)C[C@H]1C | x | x | 30 | x | x | x | x
COc1ccccc1-c1ccc([C@H]2[C@@H](CO)N(C(=O)C3CCOCC3)[C@H]2C#N)cc1 | 2 | 29 | -10 | x | x | x | x
Cc1ccccc1S(=O)(=O)N1C[C@@H](O)COC[C@@H]2O[C@@H](CC(=O)N3CCN(C)CC3)CC[C@H]21 | -3 | x | 47 | x | x | x | x
C[C@H](CO)N1C[C@H](C)[C@@H](CN(C)Cc2ccc(Oc3ccccc3)cc2)Oc2c(NC(=O)Nc3ccc(F)cc3)cccc2C1=O | x | -18 | 126* | 73 | -6 | -25 | -7
CC(C)CC#Cc1ccc2c(c1)O[C@@H](CN(C)C(=O)NC(C)C)[C@H](C)CN([C@H](C)CO)S2(=O)=O | x | -15 | 51 | x | x | x | x
O=C(c1cccnc1)N1CCCCN2[C@H](CO)[C@H](c3ccc(C#Cc4ccccc4)cc3)[C@@H]2C1 | -21 | 11 | 101* | 110* | 73 | 61* | 43*
C[C@@H]1CCCCO[C@@H](CN(C)S(=O)(=O)c2ccccc2)[C@@H](C)CN([C@H](C)CO)C(=O)c2cc(NC(=O)c3ccncc3)ccc2O1 | -2 | -4 | x | x | x | x | x
O=C(C[C@H]1CC[C@@H]2[C@H](COC[C@@H](O)CN2Cc2ccc(Oc3ccccc3)cc2)O1)N1CCOCC1 | x | -16 | 12 | x | x | x | x
C[C@H]1CN([C@@H](C)CO)C(=O)c2cc(NC(=O)CCN3CCOCC3)ccc2O[C@H]1CN(C)S(=O)(=O)c1ccc(F)cc1 | -4 | 6 | 25 | x | x | x | x
C[C@@H]1CCCCO[C@H](CN(C)C(=O)CCC(F)(F)F)[C@@H](C)CN([C@H](C)CO)C(=O)c2cc(NS(=O)(=O)c3ccc(Cl)cc3)ccc2O1 | -14 | -22 | 88 | x | x | x | x
COc1ccccc1NC(=O)N1CC[C@@H]2[C@H]1c1cc(-c3ccc(F)cc3)ccc1N(C)[C@@H]2CO | 0 | -13 | 112* | 98* | 107* | 14 | 34*

Compound activity: PubChem, Broad Institute
